The nature of experiment [1]: CCTE_Mundy_HCI_Cortical_Synap_Neur_Matur_SynapseCount: CCTE's Synaptogenesis and Neurite Maturation Assay in rat cortical cells for Synapse Count, Mundy Lab (AID 2284218). In a few lines: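 Endpoint: synapses/neuron by HCI (synaptophysin puncta on MAP2-labelled neurites, Hoechst nuclei). Rat primary cortical cells, AraC DIV 5, dosed DIV 7, fixed DIV 12; DMSO negative control.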

A short description of experiment [2]: CCTE_Mundy_HCI_hN2_NOG_NeuriteCount: CCTE's Neurite Outgrowth Assay in human hN2 cells for Neurite Count, Mundy Lab (AID 2284219; active = hit-call score of the fitted dose curve at least 0.9, where 1 is the maximum). In a few lines: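 In this morphology assay, hNP1-derived neurons received test chemical 2 h post-plating and were fixed two days later in warm paraformaldehyde/sucrose containing Hoechst 33342. Neurites, labelled by rabbit anti-βIII-tubulin (1:800) and Alexa Fluor-488 (1:500), were counted automatically.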

Experiment [3] in a line: CCTE_Mundy_HCI_hN2_NOG_NeuriteLength: CCTE's Neurite Outgrowth Assay in human hN2 cells for Neurite Length, Mundy Lab (AID 2284220; active = hit-call score of the fitted dose curve at least 0.9, where 1 is the maximum). An outline of the steps:
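Using βIII-tubulin immunofluorescence and Hoechst nuclear counterstain, this component quantifies neurite length in hNP1-derived neurons.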

Experiment [4] in a line: CCTE_Mundy_HCI_hN2_NOG_NeuronCount: CCTE's Neurite Outgrowth Assay in human hN2 cells for Neuron Count, Mundy Lab (AID 2284221; active = hit-call score of the fitted dose curve at least 0.9, where 1 is the maximum). In a few lines:
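Read-out is the number of betaIII-tubulin-positive neurons imaged by automated high-content analysis, with DMSO as negative control.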

A short description of experiment [5]: CCTE_Mundy_HCI_Cortical_Synap_Neur_Matur_NeuriteCount: CCTE's Synaptogenesis and Neurite Maturation Assay in rat cortical cells for Neurite Count, Mundy Lab (AID 2284222). In a few lines:
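Chemical exposure runs DIV 7–12 in rat cortical cultures, glia suppressed by AraC at DIV 5; measurement is at DIV 12. Imaging-derived neurite counts are fitted against DMSO baseline.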

Experiment [6] in a line: CCTE_Mundy_HCI_Cortical_Synap_Neur_Matur_CellBodySpotCount: CCTE's Synaptogenesis and Neurite Maturation Assay in rat cortical cells for Cell Body Spot Count, Mundy Lab (AID 2284223). An outline of the steps: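 Primary rat cortical cultures, AraC added at DIV 5; dosed DIV 7 through DIV 12 […]. Fixed, stained for MAP2 and synaptophysin with Hoechst; cell body-associated synaptophysin puncta per neuron counted by high-content imaging, loss vs DMSO.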

Experiment [7] can be described thus: CCTE_Mundy_HCI_hNP1_Pro_ResponderAvgInten: CCTE's Proliferation Assay in human neuroprogenitor cells, Mundy Lab (AID 2284224; active = hit-call score of the fitted dose curve at least 0.9, where 1 is the maximum;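 also: human neural progenitor cells hNP1 derived from WA09 embryonic stem cells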). An outline of the steps: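 Human neuroprogenitors (hNP1, WA09 lineage) receive test chemical after 40 to 44 hours of attachment. A four-hour BrdU pulse begins twenty hours later, followed by fixation and high content imaging; signal is referenced to DMSO controls.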

Experiment [8] in a line: CCTE_Mundy_HCI_hNP1_Casp3_7: CCTE's Caspase-Glo 3/7 Assay in human neuroprogenitor cells for Apoptosis, Mundy Lab (AID 2284240). An outline of the steps:
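Neuroepithelial-lineage stem cells from WA09 embryonic cells were treated with chemicals after 40–44 h of culture. Twenty-four hours later, caspase-3/7 activation was detected luminescently after a 30 min room-temperature reagent step, with DMSO as baseline.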

Experiment [9] in a line: CCTE_Mundy_HCI_hNP1_CellTiter: CCTE's Cell Titer-Glo 2 Assay in human neuroprogenitor cells for Viability, Mundy Lab (AID 2284241; active = hit-call score of the fitted dose curve at least 0.9, where 1 is the maximum;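 also: a hit is a drop in ATP luminescence versus DMSO meaning reduced viability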). An outline of the steps:
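Measures ATP content in human neural progenitors derived from WA09 embryonic cells. Read-out at 26.5 hours after dosing, with DMSO serving as the negative control and baseline.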

A short description of experiment [10]: CCTE_Mundy_HCI_Cortical_Synap_Neur_Matur_NeuronCount: CCTE's Synaptogenesis and Neurite Maturation Assay in rat cortical cells for Neuron Count, Mundy Lab (AID 2284242; active = hit-call score of the fitted dose curve at least 0.9, where 1 is the maximum;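 also: hits reduce neuron count versus DMSO baseline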). An outline of the steps:
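Measured at DIV 12: fluorescently labelled neurons (Hoechst nuclei, MAP2) in rat primary cortical cultures, counted by high-content imaging. AraC suppressed glia from DIV 5; DMSO served as negative control.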

Experiment [11] is described as follows: IUF_NPC2c_oligodendrocyte_migration_120hr: Leibniz Research Institute for Environmental Medicine (IUF) 120-hour Neural Progenitor Cell Migration Assay for Oligodendrocyte Migration (NPC2c) (AID 2284297).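 Also: O4-positive oligodendrocyte migration distance divided by radial glia migration distance.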 In a few lines: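 Human fetal neural progenitor spheres (0.3 mm) are plated on poly-D-lysine/laminin in N2 differentiation medium and exposed for 120 h, with half-medium renewal at day 3. Oligodendrocyte (O4+) migration distance comes from ICC imaging, normalised to radial glia migration.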

Experiment [12] can be described thus: IUF_NPC2a_radial_glia_migration_120hr: Leibniz Research Institute for Environmental Medicine (IUF) 120-hour Neural Progenitor Cell Migration Assay for Radial Glia Migration (NPC2a) (AID 2284298). In a few lines: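 Human fetal-cortex neural progenitor spheres (0.3 mm) plated on poly-D-lysine/laminin in N2 differentiation medium, exposed 120 h at 37C with half-medium renewal at day 3. Radial glia migration distance (um) measured from Hoechst-stained nuclei images; DMSO baseline.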

Experiment [13] is described as follows: IUF_NPC2a_radial_glia_migration_72hr: Leibniz Research Institute for Environmental Medicine (IUF) 72-hour Neural Progenitor Cell Migration Assay for Radial Glia Migration (NPC2a) (AID 2284299). An outline of the steps:
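Spheres of human primary neural progenitors migrate on poly-D-lysine/laminin under compound exposure at 37C, 5% CO2. The 72 h radial glia migration distance comes from brightfield images, measured manually.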

Experiment [14] is described as follows: IUF_NPC2b_neuronal_migration_120hr: Leibniz Research Institute for Environmental Medicine (IUF) 120-hour Neural Progenitor Cell Migration Assay for Neuron Migration (NPC2b) (AID 2284300). An outline of the steps:
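0.3 mm hNPC spheres on poly-D-lysine/laminin in N2 differentiation medium exposed 120 h, half-medium refresh day 3; 7 concentrations, DMSO max 0.1%. Neuron (TUBB3) distance from sphere core by ICC imaging, normalised to radial glia migration.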

Experiment [15] is described as follows: IUF_NPC3_neuronal_differentiation_120hr: Leibniz Research Institute for Environmental Medicine (IUF) 120-hour Neuronal Differentiation Assay (NPC3) (AID 2284301). An outline of the steps: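 Neuronal differentiation of primary human neural progenitors measured by high-content imaging: percent TUBB3+ of Hoechst+ nuclei within migrated area at 120 h, seven-point serial dilution plus solvent control, gain or loss relative to DMSO.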

Experiment [16] can be described thus: IUF_NPC4_neurite_length_120hr: Leibniz Research Institute for Environmental Medicine (IUF) 120-hour Neuronal Morphology Assay for Neurite Length (NPC4) (AID 2284302). An outline of the steps: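 Neurons from differentiating human fetal neural progenitor spheres are scored for average neurite length after five days of compound exposure. Fitting uses DMSO as negative control.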

Experiment [17] in a line: IUF_NPC5_oligodendrocyte_differentiation_120hr: Leibniz Research Institute for Environmental Medicine (IUF) 120-hour Oligodendrocyte Differentiation Assay (NPC5) (AID 2284304; active = hit-call score of the fitted dose curve at least 0.9, where 1 is the maximum;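 also: primary human fetal neural progenitor spheres plated to migrate and differentiate; share of O4-positive cells among Hoechst nuclei found by CNN image analysis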). An outline of the steps: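 Human fetal neural progenitor spheres (0.3 mm) plated on poly-D-lysine/laminin in N2 differentiation medium and exposed for 120 h at 7 concentrations, with half-medium renewal at day 3. O4-positive cells identified by CNN, expressed as percent of Hoechst nuclei.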

The nature of experiment [18]: IUF_NPC4_neurite_area_120hr: Leibniz Research Institute for Environmental Medicine (IUF) 120-hour Neuronal Morphology Assay for Neurite Area (NPC4) (AID 2284305; active = hit-call score of the fitted dose curve at least 0.9, where 1 is the maximum). An outline of the steps: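 Endpoint at 120 h: automated imaging of TUBB3/Hoechst-stained differentiating human neural progenitor spheres, neurite area per neuron from skeletonization. DMSO solvent control, not above 0.1%, set the baseline; medium was half-replaced on day 3.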

Experiment [19] can be described thus: IUF_NPC2-5_cytotoxicity_72hr: Cytotoxicity Assessment at 72 hours in the Leibniz Research Institute for Environmental Medicine (IUF) Neural Progenitor Cell Migration and Differentiation Assay for Cytotoxicity (NPC2-5) (AID 2284306; active = hit-call score of the fitted dose curve at least 0.9, where 1 is the maximum;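 also: LDH release into supernatant measured by resorufin fluorescence marking membrane damage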). In a few lines: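 Primary human neural progenitor spheres migrate and differentiate on laminin. Compound is present from the start of differentiation, with DMSO kept at or below 0.1%. At 72 h, supernatant LDH is quantified fluorometrically, with values fitted in the positive direction.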

The nature of experiment [20]: IUF_NPC2-5_cytotoxicity_120hr: Cytotoxicity Assessment at 120 hours in the Leibniz Research Institute for Environmental Medicine (IUF) Neural Progenitor Cell Migration and Differentiation Assay (NPC2-5) (AID 2284307; active = hit-call score of the fitted dose curve at least 0.9, where 1 is the maximum). In a few lines:
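Human fetal (GW 16-19) neural progenitor spheres (0.3 mm) plated on poly-D-lysine/laminin in N2 differentiation medium, exposed 120 h with half-medium renewal at day 3; 7 concentrations plus solvent control, DMSO ≤0.1%. LDH release in supernatant read by resorufin fluorescence.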

Experiment [21] in a line: IUF_NPC2-5_cell_number_120hr: Cell Number Assessment at 120 hours in the Leibniz Research Institute for Environmental Medicine (IUF) Neural Progenitor Cell Migration and Differentiation Assay (NPC2-5) (AID 2284308).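 Also: count of Hoechst-stained nuclei in migration zone around plated human neural progenitor spheres.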 In a few lines: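 Human fetal neural progenitor spheres (0.3 mm) plated on poly-D-lysine/laminin in N2 differentiation medium, exposed five days across 7 concentrations with half-medium refresh at day 3. Hoechst-positive nuclei counted in migration area at 120 h, relative to DMSO.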

Experiment [22] is described as follows: IUF_NPC2-5_viability_120hr: Viability Assessment at 120 hours in the Leibniz Research Institute for Environmental Medicine (IUF) Neural Progenitor Cell Migration and Differentiation Assay (NPC2-5) (AID 2284312). In a few lines:
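Human fetal (GW 16-19) neural progenitor spheres of 0.3 mm were plated on poly-D-lysine/laminin in N2 differentiation medium and exposed from day 0 for 120 h, with half-medium refresh at day 3. Viability was read as alamar blue resazurin-to-resorufin fluorescence against DMSO.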

Molecules are shown by their SMILES. Inconclusive results are not listed. Active and inactive are the calls of the source. The calls were made as follows, unless noted: active = hit-call score of the fitted dose curve at least 0.9, where 1 is the maximum; inactive = score below 0.9.

Our source for the AC50 and outcome values is PubChem BioAssay (EPA / NIEHS).

`O=[As]O`: the AC50 in [1] is 5 µM (active); in experiment [2], 6.15 µM (active); in experiment [3], 5.09 µM (active); in experiment [4], 4.47 µM (active); in experiment [5] it was 4.43 µM (active); in experiment [6], 5 µM (active). Moreover, the AC50 was 2.79 µM (active) in experiment [7]; 3.8 µM (active) in [8]; 6.1 µM (active) in experiment [9]; 2.74 µM (active) in experiment [10]; 0.805 µM (active) in [12]; 0.752 µM (active) in [16]. The call in [11], in experiment [13], in [14], in [15], in experiment [17] and in [18] was inactive. In addition, the outcome in experiment [19], in experiment [20], in experiment [21] and in [22] was inactive.
